Source: PubChem BioAssay AID2314 (National Center for Advancing Translational Sciences (NCATS), 2010)
Where “and” joins values, the source holds several entries; their conditions need not be identical. Equal entries are not always repeated. Among all 300,000 compounds or so, about 37,000 (12%) were called active. Shown is part of a subset that was picked to be rich in actives. Unmarked numbers belong to inactive results. No stated cut-off is given here; in the data, active means max response mostly above about 13% (no sharp cut-off); inactive means mostly below about 14%.

assay: Cycloheximide Counterscreen for Small Molecule Inhibitors of Shiga Toxin; conditions: cell reporter, cycloheximide protein synthesis inhibition counterscreen; active compounds read high; further: read at 38.3 µM for the half of the compounds with a filed dose; 0% is about no effect

Compound	max response
Cn1c(=NC(=O)c2cnccn2)sc2ccccc21	26% (active)
O=C(CC1SCCNC1=O)Nc1ccc(Cl)cc1 (centres undefined)	21.9% (active)
COc1ccc(OCc2n[nH]c(=S)n2N)cc1	5.41%
C/C(=N\NC(=O)NC1CCCCC1)c1ccc(OC(F)F)cc1OC(F)F	9.08%
O=C(COC(=O)c1n[nH]c2ccccc12)NCc1ccccc1	7.3%
O=C(O)CCCc1ccccc1	-4.62% and -1.89%
Cc1cccnc1CCNC(=O)C1CCC(=O)N(Cc2cccc(F)c2)C1 (centres undefined)	-2.2%
COc1ccc(CN(C)C(=O)Cc2c[nH]c3ccccc23)c(OC)c1OC	-1.59%
CCCCOc1ccc(C(=O)NCc2ccncc2)cc1	4.92%
COC(=O)c1ccc(COc2cc([N+](=O)[O-])cc3cccnc23)cc1	0.536%
CSCCC(NC(=O)c1ccc(Cl)cc1Cl)C(=O)NNC(=O)c1csc(N2CCOCC2)n1 (centres undefined)	0.959%
O=C(Oc1ccc([N+](=O)[O-])cc1)c1ccc(Cl)c(S(=O)(=O)N2CCCCC2)c1	7.89%
Cc1cc(C(=O)NCCc2ccc(Cl)cc2)n(-c2ccccc2)n1	-0.868%
O=C(CN1CCN(c2cccc(Cl)c2)CC1)Nc1ccc(S(=O)(=O)N2CCOCC2)cc1	-3.83%
Cc1ccc(N(Cc2ccccc2O)C(=O)c2ccccc2F)cc1	-1.08%
COC(=O)N/N=C/c1ccc(/C=N/NC(=O)OC)cc1	-2.42%
Cc1ccc2c(c1)N(S(=O)(=O)c1cc(-c3cc(C)no3)ccc1C)CCO2	1.76%
Cc1oc2cc3oc(=O)ccc3cc2c1C	25.5% (active)
N=c1c2c(-c3ccccc3)c(-c3ccccc3)n(Cc3ccccc3)c2ncn1CCCO	-6.29%
CC1CN(CCCOc2ccccc2-c2ccccc2)CC(C)O1 (centres undefined)	-3.01%
CCCC(=O)N=c1sc2cccc(F)c2n1C	-3.69%
Cc1ccc(O)c(CCc2ccccc2)n1	17.6% (active)
Cc1cccc(C(=O)OC(C)CN2CCCC2)c1 (centres undefined)	6.5%
Cc1nn(C)cc1/C=C1\CCC/C(=C\c2cn(C)nc2C)C1=O	18.2% (active)
C=CCN(CC=C)S(=O)(=O)c1ccc(C(=O)Nc2sc3c(c2C(N)=O)CCCCC3)cc1	3.07%
COC(=O)c1c(NC(=O)C(=O)N2CCCCC2)sc2c1CC(C)(C)OC2	-2.72%
O=C(NNC(=O)C1CCCC1)c1ccc(F)cc1	-5.73%
NS(=O)(=O)c1ccc(NC(=O)COC(=O)c2ccc(Cl)nc2)cc1	-4.06%
Cc1cccc(CS(=O)(=O)c2ncc(Cl)c(C(=O)Nc3ccc(F)cc3)n2)c1	30.3% (active)
